Experimental data from PubChem BioAssay AID463173 (ICCB-Longwood Screening Facility, Harvard Medical School, 2010).
The whole screen tested about 52,000 compounds, of which about 4,300 (8.3%) were called active. This excerpt belongs to a sample that is enriched for actives. Values without a mark were called inactive. Cut-off read from the data, not from the text of the source: active = survival mostly below about 52% (no sharp cut-off); inactive = mostly above about 56%.

Test system: DeltatarO mutant
Assay: growth inhibition of S. aureus wild type versus tarO mutant, primary screen, teichoic acid synthesis inhibitors, RN4220, OD600 (AID 463173)
Details: OD600, 18 h, active compounds read low, screened at 18.75 µg/mL (by protocol)

With `Cc1nc(N2CCCC2)ncc1C(=O)Nc1ccc(F)cc1F` as the compound, how does the survival read?
The survival was 90%.

`COc1cccc(-c2nnc3n(Cc4ccc(F)cc4)c(=O)c4ccccc4n23)c1` was tested. Which survival did it give?
Its survival is 84%.

With `CC(C)c1ccccc1NC(=O)C(Cc1c[nH]c2ccccc12)NC(=O)OC(C)(C)C` (configuration not stated) as the compound, how does the survival read?
The survival was 162%.

`O=C(Cn1cnc2c(nc3n2CCCCC3)c1=O)Nc1cccc(C(F)(F)F)c1` was tested. Which survival did it give?
Its survival is 83%.

Which survival does the source give for `COc1c(Cl)cc(C(=O)Nc2cccc(-c3nc4ccccc4[nH]3)c2)cc1Cl` here?
Its survival is 15% (active).

For `Cc1ccc(-c2[nH]c3ccccc3c2SCCNC(=O)c2ccc(S(=O)(=O)N(C)C)cc2)cc1`, which survival is on record?
Its survival is 105%.

How did the survival turn out when `COc1cc(C(=O)NCc2ccc3c(c2)CCN3C(=O)c2ccncc2)cc(OC)c1OC` was run?
The survival was 101%.

`Cc1cc(F)ccc1NC(=O)CCS(=O)(=O)c1cccc2nsnc12` was tested. Which survival did it give?
Its survival is 59%.

How did the survival turn out when `O=C(NCCCN1CCN(c2ccc(F)cc2)CC1)c1cc2c(Cl)nc3ccccc3c2s1` was run?
Its survival is 91%.

How did the survival turn out when `CC(=O)OC1=CN(Cc2ccccc2)S(=O)(=O)c2ccccc21` was run?
Its survival is 71%.

For `COC(=O)c1ccccc1NC(=O)Nc1cccc(OCc2cc(=O)n3cccc(C)c3n2)c1`, which survival is on record?
Its survival is 134%.

With `Cc1nn(-c2ccccc2)c(-n2cccc2)c1C(=O)N1CCN(c2ccccc2)CC1` as the compound, how does the survival read?
Its survival is 83%.

With `Cc1ccc2c(CC(=O)N3CCN(c4cccc(Cl)c4)CC3)coc2c1` as the compound, how does the survival read?
The survival was 75%.

With `CCOC(=O)c1ccc(NC(=O)c2cnn(-c3ccc(C)cc3C)c2C2CCN(C(=O)OC(C)(C)C)CC2)cc1` as the compound, how does the survival read?
The survival was 93%.

How did the survival turn out when `O=C(CCn1cnc2ccccc2c1=O)NCc1ccccc1Cl` was run?
Its survival is 77%.

For `CCN(c1ccc(OC)cc1)S(=O)(=O)c1nnc(NC(=O)c2ccccc2C)s1`, which survival is on record?
Its survival is 37% (active).

How did the survival turn out when `COc1ccc(OC)c(CCNC(=O)c2csc3c2CCCCC3)c1` was run?
The survival was 44% (active).

How did the survival turn out when `CCc1ccc2oc(-c3ccc(NC(=O)c4ccc(OC)c(Br)c4)cc3)nc2c1` was run?
Its survival is 60%.

Which survival does the source give for `Cc1ccc(C(=O)Nc2cc(-c3nc4ncccc4o3)ccc2C)c(C)c1` here?
The survival was 98%.

How did the survival turn out when `O=C(NCCc1ccccc1)C(=O)NCC(c1cccnc1)N1CCN(c2ccccc2)CC1` (configuration not stated) was run?
Its survival is 51%.

Which survival does the source give for `O=C(Nc1nc2n(n1)C(c1ccc(F)cc1)C=C(c1ccccc1)N2)c1ccco1` (configuration not stated) here?
The survival was 41% (active).

With `Cc1ccc(NC(=O)Nc2ccc3nc(N4CCN(C)CC4)cc(C)c3c2)cc1C` as the compound, how does the survival read?
Its survival is 101%.

`COc1ccc(NC(=O)c2cc3c([nH]c2=O)CC(c2ccccc2)CC3=O)cc1` (configuration not stated) was tested. Which survival did it give?
The survival was 91%.

Which survival does the source give for `COc1ccc2c(CNCc3cccs3)c(C(=O)O)n(Cc3ccc(C)cc3)c2c1` here?
Its survival is 77%.

For `COc1cc(C(=O)n2nc(-c3ccco3)nc2NCc2ccc(Cl)cc2)cc(OC)c1OC`, which survival is on record?
The survival was 82%.

With `Cc1ccc(NC(=O)Nc2cc3c(cc2N2CCCCC2)n(C)c(=O)n3C)cc1Cl` as the compound, how does the survival read?
Its survival is 99%.

`CCC(=O)Nc1ccccc1-c1nc2ccccc2n(CC(=O)c2ccc(Cl)cc2)c1=O` was tested. Which survival did it give?
The survival was 35% (active).

With `O=C(Cn1nc(-c2ccccc2)c2c(c1=O)CCCC2)Nc1ccc(F)c(Cl)c1` as the compound, how does the survival read?
Its survival is 23% (active).

With `CCOC(=O)c1ccc(N2C(=O)c3n[nH]c(-c4ccco4)c3C2c2cccc(F)c2)cc1` (configuration not stated) as the compound, how does the survival read?
The survival was 12% (active).

With `Cc1ccc(NC(=O)c2c(C)oc3ncnc(N4CCCCC4)c23)c(C)c1` as the compound, how does the survival read?
The survival was 108%.

With `CCOC(=O)c1cnc2c(CC)cccc2c1NCCO` as the compound, how does the survival read?
Its survival is 95%.

With `COc1ccccc1OCC(=O)Nc1ccc(S(=O)(=O)N2CCN(C)CC2)cc1` as the compound, how does the survival read?
The survival was 78%.

`COc1cc2c(cc1OC)C1=C(C#N)CN(C3CCCCC3)CN1CC2` was tested. Which survival did it give?
Its survival is 83%.

For `CCOc1ccccc1Nc1cc(-c2ccccc2)nc(C)n1`, which survival is on record?
The survival was 60%.

How did the survival turn out when `COc1cccc(NC(=O)c2csc3c2CCCCC3)c1` was run?
Its survival is 37% (active).

With `COc1ccc(NC(=O)CCc2c(C)nc3c(c2C)c(=O)n(C)c(=O)n3C)c(OC)c1` as the compound, how does the survival read?
Its survival is 100%.

`CCOc1ccccc1NC(=O)C(=O)NCCc1sc(-c2cccc(F)c2)nc1C` was tested. Which survival did it give?
Its survival is 90%.

`O=C1CC(N2CCCC2)C(=O)N1c1ccccc1` (configuration not stated) was tested. Which survival did it give?
The survival was 96%.

Which survival does the source give for `O=C(NC1CCCC1)c1ccc2c(=O)n(Cc3ccccc3)c(SCc3ccccc3)nc2c1` here?
Its survival is 92%.

`O=C(NCc1cccnc1)C(=O)NCC(c1cccnc1)N1CCN(c2ccc(F)cc2)CC1` (configuration not stated) was tested. Which survival did it give?
The survival was 70%.

Which survival does the source give for `CCOc1ccc(-n2c(=O)c3c(C)c(C)sc3n(CC(=O)NCCc3ccccc3)c2=O)cc1` here?
Its survival is 84%.

With `O=C(c1noc2c1CCCCC2)N1CCN(c2ccc(Cl)cc2)CC1` as the compound, how does the survival read?
Its survival is 98%.

Which survival does the source give for `COC(=O)c1ccc([C@@H]2Nc3c(C)cc(C)cc3[C@@H]3C=CC[C@@H]32)cc1` here?
Its survival is 51% (active).

For `CC(C)(C)C1CCc2nc(NC(=O)Cc3ccc(Cl)cc3)sc2C1` (configuration not stated), which survival is on record?
Its survival is 18% (active).

`COc1cc(NC(=O)c2sc3nc4n(c(=O)c3c2C)CCCCC4)cc(OC)c1OC` was tested. Which survival did it give?
Its survival is 42% (active).

`Cc1cc(C)c(S(=O)(=O)NCC(c2ccco2)N2CCOCC2)c(C)c1` (configuration not stated) was tested. Which survival did it give?
Its survival is 89%.

With `Cc1ccc(-n2nc3c(=O)n(CCCC(=O)NCCc4ccccc4Cl)nc(C)c3c2C)cc1` as the compound, how does the survival read?
Its survival is 91%.

`Cc1ccc(NCc2cc3cc4c(cc3n(CC(=O)Nc3ccc(F)cc3F)c2=O)OCCO4)cc1` was tested. Which survival did it give?
Its survival is 70%.

For `O=C(NCc1ccccc1)C1CCN(C(=O)NCc2ccccc2)CC1`, which survival is on record?
Its survival is 90%.

With `O=C(CCn1c(=O)c2sccc2n(Cc2cccc(F)c2)c1=O)NCc1ccc2c(c1)OCO2` as the compound, how does the survival read?
The survival was 97%.

How did the survival turn out when `CCOc1ccc(CNC(=O)Nc2ccc3c(c2)N(C)C(=O)c2ccccc2S3)cc1` was run?
The survival was 75%.

`CN1CCN(C(=O)c2ccc(N(C)S(C)(=O)=O)cc2)CC1` was tested. Which survival did it give?
Its survival is 107%.

Which survival does the source give for `COc1ccc(OC)c(C2C(C(N)=O)=C(C)Nc3nc(-c4cccc(Cl)c4)nn32)c1` (configuration not stated) here?
Its survival is 113%.

With `Cc1ccc(C)c(NC(=O)Cn2cnc3c(oc4ccccc43)c2=O)c1` as the compound, how does the survival read?
Its survival is 82%.

How did the survival turn out when `Cc1cc(S(=O)(=O)n2ccnc2C(C)C)cc([N+](=O)[O-])c1C` was run?
Its survival is 57%.

How did the survival turn out when `CCOc1ccc(S(=O)(=O)NCCc2csc(-c3ccc(Cl)cc3)n2)cc1` was run?
Its survival is 91%.

How did the survival turn out when `Cc1cc(C)cc(NC(=O)Cn2c(=O)c3ccccc3n3nncc23)c1` was run?
Its survival is 83%.
